Holding throughout (assay): glycan array binding signal (z-score within array); higher = stronger binding
What all share (details): glycan notation: IUPAC condensed, linker removed

In test [1] the test system is Fuc(a1-2)Gal(b1-3)[Fuc(a1-4)]GlcNAc(b1-2)Man(a1-3)[Fuc(a1-2)Gal(b1-3)[Fuc(a1-4)]GlcNAc(b1-2)Man(a1-6)]Man(b1-4)GlcNAc(b1-4)GlcNAc. An outline of the steps: (§1)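 The Consortium for Functional Glycomics database supplied 3228 glycan arrays, of which those lacking an available protein sequence were dropped. The binding signal, a within-array Z-score, was averaged across arrays of the same protein sequence and across linkers. Negative scores can be read as non-binding.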

For test [2], the system named is Fuc(a1-2)Gal(b1-4)GlcNAc6S. An outline of the steps:
as §1

Test [3] concerns Fuc(a1-2)Gal(b1-4)[Fuc(a1-3)]GlcNAc(b1-3)GalNAc. Put shortly:
as §1

Test [4] has as its system Fuc(a1-2)Gal(b1-4)[Fuc(a1-3)]GlcNAc. An outline of the steps: as §1
In test [5] the test system is Fuc(a1-2)Gal(b1-3)[Fuc(a1-4)]GlcNAc(b1-2)Man(a1-3)[Fuc(a1-2)Gal(b1-3)[Fuc(a1-4)]GlcNAc(b1-2)Man(a1-6)]Man(b1-4)GlcNAc(b1-4)[Fuc(a1-6)]GlcNAc(b1-4)[Fuc(a1-6)]GlcNAc. An outline of the steps: as §1
The next test has as its system Fuc(a1-2)Gal(b1-4)GlcNAc. Put shortly:
as §1

Test [6] has as its system Fuc(a1-2)Gal(b1-3)[Fuc(a1-4)]GlcNAc. Put shortly: as §1
The subject of test [7] is Fuc(a1-2)Gal(b1-4)GlcNAc(b1-2)[Fuc(a1-2)Gal(b1-4)GlcNAc(b1-4)]Man(a1-3)[Fuc(a1-2)Gal(b1-4)GlcNAc(b1-2)Man(a1-6)]Man(b1-4)GlcNAc(b1-4)GlcNAc. Put shortly:
as §1

A further test has as its system Fuc(a1-2)Gal(b1-4)Glc6S. Put shortly: as §1
Test [8] deals with Fuc(a1-2)Gal(b1-4)GlcNAc(b1-3)GalNAc. An outline of the steps:
as §1

Test [9] relates to Fuc(a1-2)Gal(b1-4)[Fuc(a1-3)]GlcNAc(b1-2)Man(a1-3)[Fuc(a1-2)Gal(b1-4)[Fuc(a1-3)]GlcNAc(b1-2)Man(a1-6)]Man(b1-4)GlcNAc(b1-4)GlcNAc. An outline of the steps: as §1
For test [10], the system named is Fuc(a1-2)Gal(b1-4)GlcNAc(b1-2)Man(a1-3)[Fuc(a1-2)Gal(b1-4)GlcNAc(b1-2)Man(a1-6)]Man(b1-4)GlcNAc(b1-4)[Fuc(a1-6)]GlcNAc. Put shortly: as §1
In test [11] the test system is Fuc(a1-2)Gal(b1-4)GlcNAc(b1-3)[Fuc(a1-2)Gal(b1-4)GlcNAc(b1-6)]GalNAc. An outline of the steps: as §1
For test [12], the system named is Fuc(a1-2)Gal(b1-4)GlcNAc(b1-3)[Fuc(a1-3)[Gal(b1-4)]GlcNAc(b1-6)]Gal(b1-4)Glc. An outline of the steps:
as §1

The subject of test [13] is Fuc(a1-2)Gal(b1-4)[Fuc(a1-3)]GlcNAc(b1-3)Gal(b1-4)[Fuc(a1-3)]GlcNAc(b1-3)Gal(b1-4)[Fuc(a1-3)]GlcNAc. Put shortly: as §1
Test [14] relates to Fuc(a1-2)Gal(b1-4)GlcNAc(b1-3)Gal(b1-4)GlcNAc(b1-2)Man(a1-3)[Fuc(a1-2)Gal(b1-4)GlcNAc(b1-3)Gal(b1-4)GlcNAc(b1-2)Man(a1-6)]Man(b1-4)GlcNAc(b1-4)GlcNAc. Put shortly: as §1
The test system of test [15] is Fuc(a1-2)Gal(b1-4)GlcNAc(b1-6)GalNAc. Put shortly: as §1
The subject of test [16] is Fuc(a1-2)Gal(b1-4)GlcNAc(b1-3)Gal(b1-4)GlcNAc(b1-3)Gal(b1-4)GlcNAc. Put shortly:
as §1

The subject of test [17] is Fuc(a1-2)Gal(b1-4)GlcNAc(b1-3)Gal(b1-4)GlcNAc. An outline of the steps:
as §1

In test [18] the test system is Fuc(a1-2)Gal(b1-4)[Fuc(a1-3)]GlcNAc(b1-3)Gal(b1-4)[Fuc(a1-3)]GlcNAc. Put shortly: as §1

The sample as a whole holds a higher share of the strongest signals than the screen did.

“SpGH101 (Streptococcus pneumoniae), Q8DR60”: the “glycan array binding signal (z-score)” value is 0.018 in test [1], -0.166 in test [2], 0.136 in test [3] and -0.183 in test [4].
As for Actinohivin (Actinomycete K97), the “glycan array binding signal (z-score)” value in test [5] stood at 0.06.
For the substance Epa22, the “glycan array binding signal (z-score)” value in test [5] came out at 0.488; in the test with Fuc(a1-2)Gal(b1-4)GlcNAc, 0.238.
Consider “AgI/II Vhelical-GFP (Streptococcus mutans)”, for which the “glycan array binding signal (z-score)” value in [6] is -0.149; in test [7] it was -0.246.
Regarding “SiiE (Salmonella typhimurium), A0A0H3NVH0”, the “glycan array binding signal (z-score)” value with Fuc(a1-2)Gal(b1-4)Glc6S was 3.24; in test [8] it was -0.206; in test [9] it was 2.43; in [3] it was 1.53.
On to AgI/IIC123-GFP (Streptococcus mutans), for which the “glycan array binding signal (z-score)” value is -0.573 in test [10], -0.365 in test [11], 0.17 in [12] and -0.094 in [13].
Regarding LcI (Legionella pneumophila), the “glycan array binding signal (z-score)” value is 0.257 in [10], 3.4 in test [14], -0.92 in [12] and -0.561 in [4].
Turning to Wza (Escherichia coli), P0A930, the results for the “glycan array binding signal (z-score)” value in test [7] and in test [15] were 0.441 and 0.01, respectively.
On to GspB (Streptococcus gordonii), Q939N5, for which, in test [16], the “glycan array binding signal (z-score)” value came to 0.
BambL (Burhholderia ambifaria), Q0B4G1: the “glycan array binding signal (z-score)” value in [16] is 3.79; in test [17], 3.14; in test [8], -0.033; in the test with Fuc(a1-2)Gal(b1-4)GlcNAc it was 3.81; in test [18], 3.28.
